Screens (PubChem BioAssay)
CYP2C19 act = human CYP2C19 activators, primary screen, biochemical, luminescence; recombinant CYP2C19, luciferin-H EGE luminescence; stronger effect = higher value; 0 = fully inhibited enzyme, 1 = untreated enzyme; activation factor at 5 µM; 96,000 tested, under 10 active; AID 1025, 2008;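 active means activation factor of at least 2 at 5 µM in the primary screen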;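 further: 0 = wells with 2.5 mM tranylcypromine and 1 = vehicle-only wells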
Target sequence (P33261 whole entry, looked up): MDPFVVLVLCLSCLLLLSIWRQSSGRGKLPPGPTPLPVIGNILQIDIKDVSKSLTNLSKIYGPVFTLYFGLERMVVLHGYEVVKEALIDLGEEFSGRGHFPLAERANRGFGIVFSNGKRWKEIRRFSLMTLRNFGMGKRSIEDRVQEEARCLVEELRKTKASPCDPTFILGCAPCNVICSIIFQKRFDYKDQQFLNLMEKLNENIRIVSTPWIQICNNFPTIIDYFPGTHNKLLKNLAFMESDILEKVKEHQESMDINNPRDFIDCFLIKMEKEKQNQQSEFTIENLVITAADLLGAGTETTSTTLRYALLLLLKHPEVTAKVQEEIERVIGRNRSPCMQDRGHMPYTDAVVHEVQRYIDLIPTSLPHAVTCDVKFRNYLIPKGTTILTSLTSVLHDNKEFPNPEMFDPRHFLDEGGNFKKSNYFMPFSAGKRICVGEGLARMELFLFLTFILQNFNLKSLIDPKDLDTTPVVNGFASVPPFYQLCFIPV
PostGolgi yeast = phenotypic screen on post-Golgi transport, primary screen | 0.9% of 98,000 active | inhibition, % at 10 µM | post-Golgi transport phenotypic cell assay;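 further: yeast cells grown in 1536-well plates; yeast grown about 18 h at 30C before absorbance read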
CYP2C9 inh = blockers of cytochrome P450 2C9 activity – biochemical, luminescence, ADME assay, primary screen | P11712 | CYP2C9 Supersomes, luciferin-H conversion | inhibition, % at 5 µM | 20% of 96,000 active;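 active means blocking of liver enzyme CYP2C9 beyond about 50% at 5 µM, limit read from the data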
CYP2C9 act = human CYP2C9 activators, primary screen, biochemical, luminescence; 1.4% of 96,000 active; recombinant CYP2C9, luciferin-H conversion; stronger effect = higher value; factor 1 = untreated enzyme, 0 = blocked; AID 1024, 2008; activation factor at 5 µM;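 active means activation factor of 2 or more for CYP2C9 at a 5 µM dose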;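 further: 0 = sulfaphenazole-blocked wells and 1 = vehicle-only wells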
CYP2C19 inhib = blockers of cytochrome P450 2C19 activity – biochemical, luminescence, ADME assay, primary screen | P33261 | CYP2C19 Supersomes, luciferin-H EGE luminescence, 30 min | inhibition, % at 5 µM | 21% of 96,000 active | AID 778, 2007;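 active means CYP2C19 inhibition above a set limit at 5 µM in the primary screen, cut at about 50% in these data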;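 further: plate controls were negative control wells for no effect and 2.5 mM tranylcypromine positive control for full effect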
PostGolgi ctrl = growth inhibition of yeast control strain, primary screen, counter-screen for post-Golgi transport modulator project; 5% of 98,000 active; AID 738, 2007; efflux-deficient yeast background strain, growth absorbance A615, 16 h; inhibition, % at 10 µM
* hit, by the source's call; nt = no result given. The list is not random: actives were taken first. Their share in the collection is about 32%. Unless noted, no stated cut-off is given here; in the data, active means inhibition above about 30%; inactive means the rest.

SMILES	CYP2C19 act	PostGolgi yeast	CYP2C9 inh	CYP2C9 act	CYP2C19 inhib	PostGolgi ctrl
CCc1nc(N[C@H](C(=O)O)C(C)CC)c2oc3ccccc3c2n1 (stereo partly specified)	0.8	4	-2	1	20	14
CCCC(C(=O)NC1CCCC1)N(Cc1cccs1)C(=O)c1snc(C(N)=O)c1N (stereo unspecified)	0.7	-7	19	0.8	28	4
Cc1occc1C(=O)Nc1ccc2c(c1)CCC2	0.7	4	4	1	26	1
O=C(CSc1nnc(-c2ccco2)n1Cc1ccccc1)NC(=O)NCc1ccccc1	0.4	0	30	0.7	62*	8
O=S(=O)(NCCSc1ccc(Cl)cc1)c1ccc2c(c1)OCCO2	0.1	-3	63*	0.4	86*	31*
CC(C)N(CCO)C(=O)C(c1ccccc1)c1ccccc1	0.1	11	59*	0.4	90*	4
COc1ccc(NC(=S)NCCC(c2ccccc2)c2ccccc2)c(OC)c1	0	5	86*	0.1	99*	9
O=C(c1ccc(Cl)cc1)c1ccc(OCC(O)CN2CCOCC2)cc1 (stereo unspecified)	0.9	2	12	0.9	7	7
O=C(Cc1cccs1)Nc1cccc(-c2nc3ccccc3o2)c1	0.7	-13	67*	0.3	27	-3
O=C(CSc1ccc2c(c1)OCCO2)NCc1ccco1	0.5	6	70*	0.3	55*	-10
Nc1nc(-c2ccco2)c(-c2ccco2)s1	0.2	-10	77*	0.2	78*	7
O=C(Nc1ccc2c(c1)OCO2)N1CCN(C(=O)C2CCCO2)CC1 (stereo unspecified)	nt	-5	nt	nt	nt	0
Cc1cc(N2CCOCC2)nc(SCC(=O)c2ccc(Cl)cc2)n1	0.2	-1	23	0.8	80*	5
CC(C)(C)C(=O)CNS(=O)(=O)c1ccc(S(=O)(=O)NC2CCCC2)cc1	0.1	2	47	0.5	89*	1
COc1ccccc1-c1cc(C(F)(F)F)nc(S(=O)(=O)CCCC(=O)N2CCCCC2C)n1 (stereo unspecified)	0.7	18	-1	1	33	62*
COc1cc(/C=N/NC(N)=O)cc(Br)c1OCc1ccc(C)cc1	1	16	22	0.8	4	20
Cc1cc(C)nc(-n2nc(C)cc2NC(=O)CN2CCC(C)CC2)n1	1	0	31	0.7	3	9
CCOC(=O)N1CCN(C(=O)c2ccc(C)c(S(=O)(=O)Nc3ccccc3)c2)CC1	1	1	43	0.6	3	0
CCCOC(=O)c1ccc(NC(=O)c2cn(CC)c3nc(C)ccc3c2=O)cc1	1	-2	11	0.9	-3	3
CCOc1ncccc1C(=O)NCc1ccc(OC)cc1	0.5	-24	52*	0.5	52*	1
CCOc1ccc(C2C(C(=O)OC)=CN(CCOC)C=C2C(=O)OC)cc1	0.6	0	23	0.8	43	11
O=S(=O)(c1ccccc1)N1CCN(Cc2cccc(Cl)c2)CC1	0.3	2	61*	0.4	70*	8
CN(C(=O)N1CCN(c2ccccn2)CC1)c1ccccc1	0.6	2	34	0.7	43	12
COCCNC(=O)CS(=O)Cc1nc(-c2ccc(OC)cc2)oc1C (stereo unspecified)	0.7	6	9	0.9	28	-2
CCN(CC)C(=O)CSc1nnc(-c2ccccc2)n1-c1ccccc1	0.6	1	39	0.6	45	4
SMILES	CYP2C19 act	PostGolgi yeast	CYP2C9 inh	CYP2C9 act	CYP2C19 inhib	PostGolgi ctrl
CN(C)C(=O)N1CCC(C(=O)NCC2CCCO2)CC1 (stereo unspecified)	1.1	-4	-6	1.1	-9	3
COc1ccc(C2CC(c3ccccc3)n3nc(NC(=O)c4cccs4)nc3N2)cc1 (stereo unspecified)	0.8	-1	53*	0.5	18	-1
O=C(CN(c1ccc(F)cc1)S(=O)(=O)c1ccc2c(c1)OCCO2)Nc1cccnc1	0.1	4	99*	0	92*	4
N#CC1=C2SCN(Cc3ccccc3)CN2C(=O)CC1c1ccc2c(c1)OCO2 (stereo unspecified)	0.5	4	59*	0.4	54*	2
CCn1ncc(Br)c1C(=O)Nc1sc2c(c1C(N)=O)CCC2	0.7	6	21	0.8	27	-4
CCC(=O)Nc1ccccc1C(=O)OCC(=O)Nc1ccc(S(N)(=O)=O)cc1	1	-3	33	0.7	-5	10
Cc1ccnc(NC(=O)CN(C)S(=O)(=O)c2cccc3nsnc23)c1	0.8	-3	77*	0.2	21	15
O=C(Oc1ccc(Cl)cc1N1C(=O)CCC1=O)c1ccco1	0.9	7	6	0.9	11	-2
O=C(Nc1nccs1)c1sc2cc(Cl)ccc2c1Cl	0.4	17	33	0.7	57*	11
Cc1ccccc1NC(=O)Cn1cccc1	1	-13	-3	1	0	3
COc1cccc(OC)c1-c1nnc(-c2cn(C)c3ccccc23)o1	0.8	8	19	0.8	21	11
Cc1ccccc1-n1c(C)nc2ccccc21	0.2	-5	54*	0.5	82*	2
O=C(CCCn1c(=O)c2ccccc2n(Cc2ccccc2)c1=O)NCc1ccco1	0.1	0	33	0.7	90*	12
CCCCN(C)S(=O)(=O)c1ccc(C(=O)Nc2nnc(CSC)o2)cc1	1	-6	85*	0.2	4	3
CC(C)N1C(=O)CC2(CC[N+](C)(CCOC(=O)C(c3ccccc3)c3ccccc3)CC2)C1=O (stereo unspecified)	0.9	-5	-5	1.1	11	-7
CC(C)CC(C(=O)NCc1ccccn1)N1C(=O)c2ccccc2C1=O (stereo unspecified)	0.3	7	14	0.9	71*	0
CC(CCc1ccccc1)NC(=O)CSc1nnnn1C (stereo unspecified)	0.8	20	-19	1.2	20	-14
CCOC(=O)CC(=O)Nc1cc(Cl)ccc1O	0.5	-6	44	0.6	45	10
Cn1c(=O)c2c(nc(Oc3ccc4c(c3)OCO4)n2Cc2ccc(Cl)cc2)n(C)c1=O	1.1	2	27	0.7	-6	1
COc1cccc(Nc2nc(NCCO)c3ccccc3n2)c1	0.5	10	48	0.5	51*	9
Cc1cc(C)n(S(=O)(=O)c2ccc(C(C)(C)C)cc2)n1	0.2	0	36	0.6	76*	22
